Shiga toxin inh – A qHTS for Small Molecule Inhibitors of Shiga Toxin; Vero cells, Shiga toxin protein synthesis inhibition reporter; inhibition, % at 38.7 µM; 9.2% of 290,000 active; in the data active means inhibition mostly above about 28%, no sharp cut-off; inactive means mostly below about 43%
NS1 inh – qHTS Assay for Inhibitors of Influenza NS1 Protein Function | AID 2326, 2010 | 0.4% of 270,000 active | Potency, µM (top dose mostly 46.1 µM); calls by dose curve; further: actives are rising curves; nearly all actives have a fitted effect of over 50% in size
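Recovery from NS1-induced slow growth read by OD600 in budding yeast switched to galactose assay medium (pH 6.0, -URA) at 1:100 dilution. Compound 23 nl per well; the matching strain lacking NS1 serves as control.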
CHX counter – Cycloheximide Counterscreen for Small Molecule Inhibitors of Shiga Toxin. max response, %. 12% of 300,000 active. AID 2314, 2010. cell reporter, cycloheximide protein synthesis inhibition counterscreen; in the data active means max response mostly above about 13%, no sharp cut-off; inactive means mostly below about 14%; further: read at 38.3 µM for the half of the compounds with a filed dose
Giardia FBPA inh – qHTS Assay for Inhibitors of Fructose-1,6-bisphosphate Aldolase from Giardia Lamblia; A8B2U2; purified Giardia FBPA; Potency, µM (series often up to 59.6 µM), actives largely listed as inhibitors; 0.71% of 290,000 active; AID 2451, 2010; further: nearly all actives have a fitted effect of over 55% in size
Target sequence (A8B2U2 whole entry, looked up): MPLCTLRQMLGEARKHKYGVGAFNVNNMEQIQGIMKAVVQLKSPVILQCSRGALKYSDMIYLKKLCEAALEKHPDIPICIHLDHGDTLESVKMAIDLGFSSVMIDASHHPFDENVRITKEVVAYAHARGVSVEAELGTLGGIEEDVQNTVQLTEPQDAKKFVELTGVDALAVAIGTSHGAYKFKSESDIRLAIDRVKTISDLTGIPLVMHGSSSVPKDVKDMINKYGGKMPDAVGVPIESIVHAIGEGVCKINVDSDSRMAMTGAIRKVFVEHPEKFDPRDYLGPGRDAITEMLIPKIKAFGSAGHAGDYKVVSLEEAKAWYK
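Giardia FBPA (40 nM reagent) was preincubated 10 min at RT with compound (up to 57.5 uM final), then substrate plus GAPDH/TPI/NAD/arsenate coupling system with diaphorase/resazurin was added; resorufin fluorescence (525/598 nm) was read after 20 min.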
LmPK inhibitor – qHTS Assay for Inhibitors of Leishmania Mexicana Pyruvate Kinase (LmPK); Q27686; purified LmPK, Kinase-Glo ATP luminescence, 1 h; Potency, µM (titrated, usually from 57.5 µM), hits mostly inhibitors; 0.37% of 290,000 active
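Purified LmPK (0.1 nM) converted ADP (0.1 mM) to ATP with PEP (0.5 mM) in imidazole buffer pH 7.2 with KCl and MgCl2, 1 h at room temperature. ATP was read by Kinase-Glo luminescence; data normalized to uninhibited and no-enzyme controls.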
Numbers stand for hits; – = inactive; ? = inconclusive; · = no result shown; + = active, no number. This is a sample that favours compounds with a hit; in the whole collection about 14% have one here. Unless noted, the call rests on the fitted dose curve; in most records, active means well fitted curve in the direction sought with a large enough effect; inconclusive means small, poorly fitted or top-dose-only effect, or another doubt; inactive means no such curve, though single readings can be large; an effect the other way counts as inactive or inconclusive.

SMILES	Shiga toxin inh	NS1 inh	CHX counter	Giardia FBPA inh	LmPK inhibitor
C[n+]1nc(Nc2cccc3ccccc23)sc1-c1ccc(C(=O)O)cc1	35	–	18	–	–
COc1ccc(NC(=O)CCSc2ccc(F)cc2)cc1	57	·	34	–	–
CC(C)OC(=O)N(C)c1ccc(C(O)(C(F)(F)F)C(F)(F)F)cc1	–	–	20	–	–
O=C(Nc1ccccc1N1CCOCC1)c1cccs1	–	–	–	–	–
O=c1c2ccccc2nc(SCc2cn3ccsc3n2)n1-c1ccccc1F	41.4	–	29.6	–	–
CCOc1ccc(C(=O)Nc2nnc(SCC(=O)NCC3CCCO3)s2)cc1 (centres undefined)	–	–	37.6	–	–
CCOC(=O)c1ccc(N(C(=O)c2ccco2)C(C(=O)NC2CCCC2)c2ccncc2)cc1 (centres undefined)	–	–	–	–	–
CCOC(=O)c1c(N)sc(C(=O)Nc2ccccc2)c1C	73	–	26	–	?
C=CCSc1nsc(NC(=O)Nc2ccc(F)cc2)n1	101.3	–	43.2	?	–
O=C(Nc1ccc2c(c1)nc1n2CCOC1)c1ccccc1	94	–	31	–	–
CC(=O)NC(O)C(=O)c1ccccc1 (centres undefined)	–	–	–	–	–
Nc1c(S(=O)(=O)c2cccs2)c2nc3ccccc3nc2n1Cc1ccc2c(c1)OCO2	–	?	–	–	–
Cc1ccc(CNC(=O)COC(=O)Cc2ccc(-c3ccccc3)cc2)cc1	–	–	–	–	–
CCc1nnc(NC(=O)c2ccc(NC(=O)C(C)C)cc2)s1	99	–	41	–	–
NC[C@@H]1O[C@H](O[C@@H]2[C@H](O[C@@H]3O[C@H](CO)[C@@H](O)[C@@H]3O)[C@@H](O)[C@@H](N)C[C@H]2N)[C@@H](N)[C@H](O)[C@@H]1O	·	·	·	–	·
O=C1c2ccccc2-c2ccc(C(=O)N3CCOCC3)cc21	–	–	22.4	–	–
CSc1nc2sc(-c3ccccc3)cc2c(=O)n1N	–	–	22	–	?
Cc1c(NC(=O)c2cccs2)cccc1C(=O)O	–	–	–	–	–
CC1CCN(C(=O)COC(=O)c2cc3ccccc3cc2O)CC1	–	–	42	–	–
Cc1ccccc1OCCC(=O)Nc1ccc(F)c(Cl)c1	–	–	–	–	–
Cn1c(=O)c2cn3c(c2n(C)c1=O)C(c1ccccc1)CC(c1ccccc1)=N3 (centres undefined)	105.4	–	38.0	–	–
Cc1ccn2cc(-c3cc4ccccc4oc3=O)nc2c1	76	–	44	–	14µM
CNC(=O)c1c[nH]c2ccc(S(=O)(=O)Nc3cccc(SC)c3)cc2c1=O	–	–	–	–	–
C/C(=N\NC(=O)CCc1c[nH]c2ccccc12)c1ccc([N+](=O)[O-])cc1	–	–	–	–	–
Cc1ccccc1-n1ccnc1SCC(=O)NC1CCCC1	–	–	–	–	–
SMILES	Shiga toxin inh	NS1 inh	CHX counter	Giardia FBPA inh	LmPK inhibitor
Cc1cc(C(=O)OCC(=O)N2c3ccccc3CC2C)c(C)o1 (centres undefined)	36	–	–	–	–
S=C(Nc1ccc(Br)cc1)N1CCCC1	–	–	27	–	–
CCCN1C(=O)SC(CC(=O)Nc2ccccc2C)C1=O (centres undefined)	–	–	–	–	–
CC(C)(C)c1ccc(-n2ncc3c2CCCC3NC(=O)c2csnn2)cc1 (centres undefined)	–	–	–	–	–
Cc1cccc(Nc2nc(-c3sc(C)nc3C)cs2)c1	50	–	29	–	–
O=C(CSc1nc2ccccc2s1)c1ccc(O)cc1O	59	–	22	–	–
N[C@@]1(C(=O)O)CCC[C@@H]1C(=O)O	·	–	·	·	·
O=C(O)c1ccccc1NS(=O)(=O)c1cccc(-n2sc3ccccc3c2=O)c1	–	–	–	?	–
CCCn1cnc2sc(CC)cc2c1=O	52	–	30	–	–
O=C1OC(/C=C/c2ccccc2)=NC/1=C\c1cccnc1	–	·	–	–	–
CCNS(=O)(=O)c1ccc(CCC(=O)NCc2ccncc2)cc1	–	–	–	–	–
Oc1cccc(Nc2nc(O)c(/C=C3\C=Nc4ccccc43)s2)c1	93.5	–	51.6	–	–
O=C(c1ccccc1Cl)N(C(=O)c1ccccc1Cl)c1nccc(-c2cccs2)n1	–	–	–	7.9µM	–
O=C1c2ccccc2-c2onc3ccc(NCc4ccco4)c1c23	–	–	13	?	–
CCCc1nnc(NC(=O)C2CC(=O)N(C3CCCC3)C2)s1 (centres undefined)	–	–	–	–	–
COCc1cc(=O)[nH]c(Nc2nc3ccc(C)cc3o2)n1	82.3	–	42.8	–	–
Cc1cccc(C)c1OCC(=O)Nc1ccc2c(c1)OCCO2	82.0	–	–	·	–
O=C(CCC1CCCN(C(=O)CCC(F)(F)F)C1)NCc1ccc(F)c(F)c1 (centres undefined)	–	–	–	–	–
C=C(C)CNC(=O)CCc1nnc(Cc2cccc(C(F)(F)F)c2)o1	123	–	44	–	–
N/C(Cc1ccc(Cl)c(Cl)c1)=N\OC(=O)c1ccc(Br)o1	–	–	–	–	–
COc1ccc(OC)c(-n2c(-c3cccc(S(=O)(=O)N(C)C)c3)n[nH]c2=S)c1	–	·	–	–	?
COc1ccc2nc(NC(=O)Nc3ccccc3OC)sc2c1	102	–	49	–	–
Cc1onc(-c2ccccc2)c1C(=O)NCc1ccc(Cl)cc1	–	–	–	–	–
COc1ccc2[nH]cc(CCNc3ncncc3-c3c(C)noc3C)c2c1	·	·	·	–	·
CCCCNC(=S)NC(=O)c1ccc(Cl)cc1Cl	–	–	32	–	–
SMILES	Shiga toxin inh	NS1 inh	CHX counter	Giardia FBPA inh	LmPK inhibitor
COc1ccc(NC(=O)CCSc2nnnn2C)cc1	–	·	25	–	–
Cc1nc(C(N)=O)c(N)n1CCc1ccccc1	–	–	–	–	–
C[C@]12CC[C@H](O)CC1=CC[C@H]1[C@@H]2CC[C@@]2(C)C(N(CCO)CCO)CC[C@@H]12 (some centres undefined)	·	–	·	·	·
O=S(=O)(Nc1cccc2cccnc12)c1ccccc1O	–	·	–	20µM	·
Cc1cc(Nc2cc(F)ccc2C)n2nc(C)nc2n1	–	–	–	–	–
CCSc1nnc(NC(=O)Nc2cccc(C)c2)s1	101	–	38	–	–
CN(C)c1ccc(CN(C(=O)c2ccccc2Br)C2CCS(=O)(=O)C2)cc1 (centres undefined)	34.8	–	10.4	·	–

Compound activity (PubChem BioAssay)
